Compound activity from PubChem BioAssay.
TTR transcr act: TTR transcription activators in neuroblastoma reporter cells, primary screen, cell-based, luminescence, SH-SY5Y, TTR promoter Gaussia luciferase; 100% = recombinant luciferase protein wells; activation, % at 16.7 µM; hit rate 1.3% among 92,000;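 active means activation above the mean of all tested compounds plus 3 SD, cut at about 9.5% in these data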;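 further: cells exposed to compounds for one day before reading; 0% = median of all test compound wells on the plate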
HuH7 TTR inh: TTR promoter reporter inhibitors in hepatoma cells, counter-screen for TTR transcription activator project, cell-based, luminescence, HuH7 hepatoma. shares compounds with TTR transcr act. inhibition, % at 16.7 µM. HuH7 TTR promoter-Gaussia luciferase reporter. hit rate 4% among 1,100;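 active means average inhibition above the solvent-only control wells' mean plus 3 SD, cut at about 15% in these data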;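 further: 0% = cells with DMSO only and 100% = cells with inhibitor control FD; inhibitors lower well luminescence so higher value means more inhibition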
TTR act confirm: TTR transcription activators, retest, confirmation, cell-based, luminescence, SH-SY5Y, triplicate | AID 1117280, 2014 | 1,100 tested, under 10 active | activation, % at 16.7 µM | shares compounds with TTR transcr act | SHSY5Y TTR promoter Gaussia luciferase; 100% = purified Lucia enzyme wells, no cells;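 active means mean activation above a set limit taken from the earlier primary screen, cut at about 11% in these data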;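 further: 0% = DMSO-treated cells and 100% = recombinant Lucia luciferase without cells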
Numbers without * were called inactive. Many of the other results were omitted from the sample, so hits are more common in it than they were.

SMILES	TTR transcr act	others
CC(C)CNC(=O)CSc1nnc2ccccn12	11.5*	HuH7 TTR inh=-3.6;TTR act confirm=12.0*
Cc1ccc(Cn2cc(COC(=O)NCCc3c[nH]c4ccccc34)nn2)cc1	-1.2
Cc1nc2sc(C(=O)NCc3ccc4c(c3)OCO4)c(N)c2c(C)c1Cl	0.5
CCC1(c2ccccc2)NC(=O)N(CC(=O)N(c2ccccc2)C2CCS(=O)(=O)C2)C1=O (stereo not drawn)	5.1
CC(C)(C)[C@H]1C=C(C(=O)NCc2ccccc2)O[C@@H](OCCCCO)C1	18.5*	HuH7 TTR inh=-30.9;TTR act confirm=1.1
C[C@H]1C2CC(OC(=O)Nc3ccc(F)cc3)C(C2)[C@H]2CCCCN21 (stereo partly drawn)	1.3
O=C(c1ccoc1)N1CCCC(N2CCN(c3cccc(C(F)(F)F)c3)CC2)C1 (stereo not drawn)	-0.1
Cc1nn(C(C)C(=O)NCCCN(Cc2ccccc2)C(C)C)c(=O)c2c1sc1ccccc12 (stereo not drawn)	10.3*	HuH7 TTR inh=-15.4;TTR act confirm=1.9
CC(C)n1nnnc1C1(C)CN(S(C)(=O)=O)CC(=O)N1Cc1cccc(C(F)(F)F)c1 (stereo not drawn)	-1.2
COc1cc2c(cc1OC)C(c1cccnc1)CC(=O)N2 (stereo not drawn)	0.0
Cc1c(C(=O)Nc2ccc(-c3nnc4n3CCCCC4)cc2)oc2c1ccc1ccccc12	-2.0
C/C=C/c1ccc([C@H]2[C@@H](CN(CC(C)C)S(=O)(=O)c3ccccc3[N+](=O)[O-])N(C(=O)Nc3cccc(OC)c3)[C@H]2CO)cc1	0.0
CCCCC(Sc1nc(N)c(NC(=O)c2ccc(OCC)cc2)c(=O)[nH]1)C(=O)O (stereo not drawn)	1.1
O=C(NCCc1ccccc1)OCc1cn(Cc2ccccc2F)nn1	20.1*	HuH7 TTR inh=-1.6;TTR act confirm=-0.2
COC(=O)[C@]12C[C@H](CC(=O)NCc3ccc(C)o3)C(=O)N(Cc3ccc(Cl)cc3Cl)C1=C[C@H](C(C)C)O[C@@H]2C1CC1	-0.5
CCCC1CCC2(CC1)CCC2OC(=O)Nc1cc(C)cc(C)c1 (stereo not drawn)	2.5
CCCCCCNC(=O)CCNC(=O)c1cc(OC)c(OC)c(OC)c1	-0.6
Cc1noc(C)c1NC(=O)Nc1ccc2c(c1)C(=O)N([C@@H](C)CO)C[C@@H](C)[C@H](CN(C)S(=O)(=O)c1ccc(F)cc1)OCCCC[C@H](C)O2	1.5
O=C(O)CSCC(=O)Nc1cccc2ccccc12	10.0*	HuH7 TTR inh=-5.9;TTR act confirm=-0.5
CCCC1CCC2(CC1)CCC2OC(=S)NCc1cccc(OC)c1 (stereo not drawn)	1.0
CCCC1CCC2(CCCN2CCOC(=O)Nc2ccccc2)CC1 (stereo not drawn)	0.3
COC(=O)c1cc(COC(=O)c2nc3nc(C)cc(C)n3n2)oc1C	10.3*	HuH7 TTR inh=-11.4;TTR act confirm=-0.7
COc1ccc(O)c(/C=N/NC(=O)CSc2nnc(C)n2-c2ccccc2)c1	11.1*	HuH7 TTR inh=-16.9;TTR act confirm=1.3
Cc1c2ccccc2nc2ccccc12	-1.7
Cc1cc(C)n(CC2CC(=O)N(c3ccc(Cl)cc3)C2=O)n1 (stereo not drawn)	3.9
SMILES	TTR transcr act	others
NC(=O)C1CCN(c2nc(-c3ccc(Oc4ccccc4)cc3)cs2)CC1	-1.9
Cc1ccc(CN2CCCCC(NC(=O)c3ccc(N(C)C)cc3)C2=O)cc1 (stereo not drawn)	-1.4
COc1ccc(Sc2nnc(-c3ccccc3)cc2C#N)cc1	10.4*	HuH7 TTR inh=1.6;TTR act confirm=-0.6
COC(=O)[C@@]12CCCCN1[C@H](c1ccc(-c3ccc(C(C)=O)cc3)cc1)[C@H]1C(=O)N(C)C(=O)[C@H]12	-1.9
COc1ccc(S(=O)(=O)N2CCC[C@H]2C(=O)NCc2ccc(Cl)cc2)cc1	1.7
CC(=O)c1cc(C(C)=O)c(C)nc1C	9.9*	HuH7 TTR inh=-7.4;TTR act confirm=12.8*
Cc1cccc(Cn2cc(COC(=O)NCCc3ccccc3)nn2)c1	-0.2
Cn1c(=O)c2cccnc2c(=O)n1C	-1.7
O=C(Cc1cccs1)NC1CCCCN(Cc2ccc(Cl)cc2)C1=O (stereo not drawn)	4.9
COCCCNC(=O)C[C@H]1C[C@@]2(C(=O)OC)C(=C[C@H](C3CCCC3)O[C@@H]2C)N(Cc2cccc3ccccc23)C1=O	-0.2
COc1ccc(-c2cc(C)no2)cc1S(=O)(=O)NCc1cccc(C)c1	9.8*	HuH7 TTR inh=28.2*;TTR act confirm=-1.0
COc1ccc(C(=O)NCc2nnc(SCC(=O)Nc3ccc4c(c3)OCO4)o2)cc1	3.1
CCOC(=O)NNC1CC(=O)N(c2ccccc2)C1=O (stereo not drawn)	2.2
CCOC(=O)c1cc(C(=O)NN)c(C)nc1C	-1.5
c1ccc(NC2=NCCN2CC2CCC2)cc1	-0.7
CN(Cc1ccccc1)C(=O)Cn1cccc1C(=O)c1ccccc1	-1.2
CCCC[C@H]1C2CC(OC(=O)Nc3ccc(C)cc3)C(C2)[C@H]2CCCCN21 (stereo partly drawn)	5.7
Cc1cccc2c1CCC1CN(Cc3ccccc3)S(=O)(=O)N21 (stereo not drawn)	-0.9
Cc1ccnc2c(N3C(=O)C4C5C=CC(C5)C4C3=O)cccc12 (stereo not drawn)	9.8*	HuH7 TTR inh=-8.4;TTR act confirm=-0.5
CC(C)N1CCCCC(NC(=O)c2ccc(Br)cc2)C1=O (stereo not drawn)	1.8
COc1ccc(CN2CCN(S(=O)(=O)c3ccccc3)CC2)c(OC)c1OC	16.7*	HuH7 TTR inh=-14.2;TTR act confirm=-0.7
CCC(=O)Nc1cnc(NC(=O)c2cccc(F)c2)cc1C	-0.1
CCN(Cc1cccs1)c1ncnc2ccc(-c3ccc4c(c3)OCO4)cc12	-0.7
CCCC[C@H](C(=O)N(C)c1cccc(OC)c1)[C@@H](O)c1ccc(C(C)=O)cc1	-0.8
CCCCC(=O)N[C@H]1CC[C@@]23CCCN2C(=O)CCC[C@H]3[C@H]1C	-0.7
SMILES	TTR transcr act	others
COC(=O)[C@]12C[C@H](CC(=O)NCc3cccc(C(F)(F)F)c3)C(=O)N(Cc3ccc(Cl)cc3Cl)C1=C[C@H](C(C)C)O[C@@H]2C1CC1	0.0
Cn1nccc1C(=O)Nc1nnc(C2CC2)s1	-1.0
O=S(=O)(CC1NCCc2ccccc21)NCc1ccccc1 (stereo not drawn)	2.7
COc1ccc(C(=O)NCCCN(C)CCCNC(=O)c2ccc(OC)cc2)cc1	-1.1
CN(CCc1ccccc1)C(=O)c1cccc(NC(=O)Cc2cccc(NC(=O)C3CCN(C(=O)C4CCCCC4)CC3)c2)c1	-2.2
Nc1[nH]c(C(=O)c2ccccc2)c(-c2ccccn2)c1C(=O)c1c[nH]c2ccc(Br)cc12	1.4
O=C1CCC[C@H]2C[C@H](NCc3ccc(Cl)c(C(F)(F)F)c3)CC[C@]23CCCN13	-0.8
COc1ccc(NC(=O)CCCC(=O)O)cc1Cl	-0.3
Cc1c(-c2ccccc2)nc(N)c(C#N)c1-c1cccnc1	11.7*	HuH7 TTR inh=-6.0;TTR act confirm=-0.9
CC(=O)Nc1sc2c(c1-c1nc3ccccc3s1)CCN(C(C)=O)C2	-2.2
COc1cccc(CNC2CCC23CCC(C)CC3)c1 (stereo not drawn)	1.2
CCOC(=O)N1CCN(C(=O)C[C@H]2C[C@@]3(C(=O)OC)C(=C[C@H](C(C)C)O[C@@H]3C3CC3)N(Cc3cccc4ccccc34)C2=O)CC1	-0.8
O=C(Nc1ccccc1N1CCCCC1)c1cnccn1	2.0
O=C(OCC#CCSc1nnc(-c2ccc(F)cc2)o1)c1ccc(F)cc1	-1.4
CCOC(=O)N1CCN(C(=O)C[C@H]2C[C@@]3(C(=O)OC)C(=C[C@H](COCc4ccccc4)O[C@@H]3C)N(Cc3ccccc3)C2=O)CC1	1.1
COC(=O)c1cccc(COC(=O)c2cccnc2SC)c1	12.5*	HuH7 TTR inh=-2.5;TTR act confirm=0.1
O=C(Nc1ccccc1N1CCOCC1)c1ccc2ccccc2c1	-1.1
CCOC(=O)c1cccc(NC(=O)CCc2nc(-c3ccccc3F)no2)c1	5.0
COc1ccc(-n2cc(-c3ccc(OC(F)F)cc3)[n+]3c2CCCCC3)cc1	-0.5
CCOC(=O)Cn1nc2sc3ccccc3n2c(=O)c1=O	2.2
C[C@H]1[C@@H](NC(=O)c2ccc(Cl)cc2)CC[C@@]23CCCN2C(=O)CCC[C@@H]13	1.1
COc1cc(CNCc2ccccn2)ccc1OCc1ccccc1Cl	-1.4
